Compounds with a hit are over-represented: about 7.3% of the library has one in this group of screens.
HCV inhibitor: inhibitors of hepatitis C virus infection; 3.4% of 340,000 active; Huh7.5.1 HCVcc-Cre infection, luciferase reporter, 44 h; Potency, µM (series often up to 41.8 µM), for inactives: at the highest dose activity change, negative = inhibition, most hits filed as inhibitors; active means well fitted inhibition curve with a large enough effect; inconclusive means small, poorly fitted or top-dose-only effect, or another doubt; inactive means no such curve, though single readings can be large or run the other way; further: potency means the concentration at half of the fitted maximal effect
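Reporter virus HCVcc-Cre (~0.5 moi) infects cells exposed to compound; seeding density 1,000 cells/well with 4 h settling beforehand. Luminescence, 15 sec read, taken 44 h post-infection following a 15 min RT substrate incubation.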
HCMV antiviral: blocks human cytomegalovirus replication; HFF cells, HCMV-luciferase reporter, 72 h; active compounds read low; activity change, negative = inhibition, % at 57.5 µM; 4.5% of 410,000 active; in the data active means activity change below about -60%; inconclusive means no clear call, values can overlap the other calls; inactive means above about -39%
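Luciferase read-out from HCMV-luciferase-infected HFFs (MOI 1 PFU/cell) 72 h post infection at 37C; compounds added after 16 h cell attachment; activity normalized between buffer-only basal and Salinomycin (10uM) inhibitor controls.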
FMDV antiviral: antivirals against foot and mouth disease virus; 1.2% of 410,000 active; Potency, µM (series often up to 57.9 µM), without a hit: at the top dose activity change, negative = inhibition, usual class: inhibitors; FMDV antiviral cell-based qHTS; AID 1159524; calls by dose curve; tested in HEK293T cells; further: read-out not given here; potency means the concentration at half of the fitted maximal effect; nearly all actives have a fitted effect of over 45% in size
Vaccinia Venus: inhibitors of vaccinia virus (Venus reporter). Vaccinia virus Venus reporter expression, fluorescence. AID 720580. Potency, µM (series often up to 36.5 µM), for the others: at the top dose activity change, negative = inhibition, actives largely listed as inhibitors. 0.46% of 330,000 active; calls by dose curve; tested in A549 cells; further: potency means the concentration at half of the fitted maximal effect; nearly all actives have a fitted effect of over 30% in size
VACV mCherry inh: inhibitors of vaccinia virus infection (mCherry reporter signal) | Vaccinia virus mCherry reporter infection, fluorescence | 0.63% of 310,000 active | Potency, µM (highest dose often 36.5 µM), inactives show at the highest dose activity change, negative = inhibition, hits mostly inhibitors | AID 720579; calls by dose curve; tested in A549 cells; further: potency means the concentration at half of the fitted maximal effect; nearly all actives have a fitted effect of over 35% in size
* marks the source's active call; other numbers are inactive results; i = inactive; ? = inconclusive; . = no result shown; ! = a repeat was not active; [ ] = dose if it differs, or a comment. On the % scale 0 is the no-effect control and ±100 the full control effect.

SMILES	HCV inhibitor	HCMV antiviral	FMDV antiviral	Vaccinia Venus	VACV mCherry inh
Cc1cnc(-n2ncc(C(=O)N(C)CC3CCCN(C)C3)c2C2CC2)nc1-c1cccs1 (stereo unspecified)	.	.	-16%	-12%	-20%
CCc1ccc(C(=O)c2cn(Cc3ccccc3)c3cc(OC)c(OC)cc3c2=O)cc1	.	-65*	-27%	-14%	i
COc1ccccc1/C=C/C=C1\Oc2c(ccc(O)c2CN2CCN(CCO)CC2)C1=O	-3%	-93*	0%	37%	-6%
COCCSc1ccccc1C(=O)Nc1ccc(Cl)cn1	-8%	-69*	-23%	-3%	-13%
CCOc1ccc(Nc2sc(C(=O)c3ccc4c(c3)OCO4)c(N)c2S(=O)(=O)c2ccc(C)cc2)cc1	.	0	-11%	6%	-11%
COc1cc(/C=C/c2[nH]c(=O)[nH]c(=O)c2[N+](=O)[O-])cc([N+](=O)[O-])c1O	6%	4	-19%	.	.
CCOc1ccc(-c2ccc(NS(=O)(=O)c3ccc(C)cc3)cc2)nn1	.	-10	29%	-5%	-9%
COCC(C)n1c(SCc2cc(=O)n3cc(C)ccc3n2)nc2ccccc2c1=O (stereo unspecified)	?	-61*	-29%	4%	-10%
Cc1ccc(Sc2ccc(NC(=O)CCN3C(=O)NC4(CCCC4)C3=O)cc2)c(C)c1	4µM*	0	?	.	.
Cc1c(C(=O)N2CC3CCC2C3)sc2ncnc(NCCc3c[nH]c4ccccc34)c12 (stereo unspecified)	.	.	?	-25%	?
CC(C)(C)c1ccc(NC(=O)CSc2nnc3scc(-c4ccccc4)n23)cc1	.	?	?	-20%	-25%
CCOC(=O)c1c(C)[nH]c(C(=O)COC(=O)c2cc(C)oc2C)c1C	?	-14	-16%	.	.
O=C(CN1CCCN(Cc2ccccc2Cl)S1(=O)=O)NCc1ccccc1	.	0	0%	-13%	-14%
O=C(c1ccc(OC2CCN(CCc3ccccc3)CC2)cc1)N1CCCC1	.	-63*	16%	-14%	i
CCn1c(=O)n(CC)c2cc(N3CCCC3)c(NC(=O)c3cccc(Cl)c3)cc21	6.3µM*	-21	?	4%[7.34 µM]	?
CCN(CC)c1ccc(/C=N/NC(=O)CNC(=O)C2COc3ccccc3O2)c(O)c1 (stereo unspecified)	11µM*	-97*	-7%	?	2.8µM*
CCCC(NC(=S)NCC1CCCO1)C12CC3CC(CC(C3)C1)C2 (stereo unspecified)	11µM*	-93*	-9%	-26%	i
Cn1c(SCc2ccc(Br)cc2)nc2ccccc2c1=O	?	-35	?	-13%	-21%
CN(C)C(=O)c1ccc(-c2cc3cnc(Nc4ccccc4Cl)cc3[nH]2)cc1	.	-27	.	.	.
CCOc1ccc2nc(NC(=O)c3ccc(OC)c(S(=O)(=O)N4CCOCC4)c3)sc2c1	-28%	17	?	.	.
CCOC(=O)c1cccc(NC(=O)c2oc3c(c2C)-c2nn(CC)cc2CC3)c1	.	101	24%	-2%	-5%
CCOc1ccccc1Nc1nc(-c2sc(C)nc2C)cs1	?	59	4%	?	3.5µM*
O=C(CNC(=S)NC(=O)C1CCCCC1)c1ccccc1	4%	-79*	43%	-11%	-15%
COc1ccc(CC(C)N2CCN(c3cccc(C(F)(F)F)c3)CC2)cc1OC (stereo unspecified)	11µM*	?	.	-24%	i
CC(C)(C)c1nnc(N/N=C/c2ccccc2O)n(N)c1=O	?	-102*	1%	?	2.8µM*
SMILES	HCV inhibitor	HCMV antiviral	FMDV antiviral	Vaccinia Venus	VACV mCherry inh
COCCn1c(=S)[nH]c2cc(C(=O)N3CCN(Cc4ccccc4)CC3)ccc2c1=O	.	.	.	-12%	i
CCOc1ccc2nc(NC(=O)c3ccc(S(=O)(=O)N4CCOCC4)cc3)sc2c1	16%	-32	28µM*	-9%	9%
COc1ccc(C(=O)O/N=C(\N)c2ccc(OC)c(OC)c2)c(OC)c1	13µM*	.	16%	.	.
CC(C)NC(=O)C1CCN(C(=O)c2cc3sccc3n2Cc2ccc(Cl)cc2)CC1	.	.	16µM*	-23%	-6%
O=C(NCc1nnc2n1CCN(C(=O)/C=C/c1ccccc1)CC2)c1cccc(F)c1	.	.	5%	-4%	-12%
Cc1nnc(Sc2cc(NCCO)c([N+](=O)[O-])c3nonc23)s1	?	-10	?	-12%	i
O=C(CN1C(=O)NC2(CCCC2)C1=O)Nc1ccccc1	11%	-36	-9%	2%	19%
O=C(Nc1ccc(Cl)cc1)N[C@H]1CC[C@@]23CCCN2C(=O)CCC[C@H]3C1Cc1ccccc1 (stereo partly specified)	.	16	.	.	.
O=C(CSCc1cccc(Cl)c1)Nc1ccccc1-c1ccccc1	-15%	-63*	-28%	-19%	-3%
Cc1nnsc1S(=O)c1ccc(Cl)c(Cl)c1 (stereo unspecified)	-25%	?	?	.	.
O=C(C[n+]1cccc(Br)c1)c1ccc(-c2ccccc2)cc1	?	-74*	5%	-17%	-4%
CC1(NCc2ccc(Cl)cc2)COP(=O)(NCc2ccccc2)OC1 (stereo unspecified)	13%	-83*	-7%	-19%	i
N#CC1(C#N)CC(C=O)=C(N)C1(C#N)CC(=O)C12CC3CC(CC(C3)C1)C2 (stereo unspecified)	8%	-2	22µM*	-2%	i
C/C(=N\Nc1ccc([N+](=O)[O-])cc1)c1ccc(N2CCOCC2)cc1	?	0	2%	7%	?
COc1ccccc1NC(=O)C1=C(C)Nc2nnnn2C1c1ccc(C(F)(F)F)cc1 (stereo unspecified)	.	-3	-1%	2%	-3%
COc1ccc(CCn2c(=S)[nH]c(=O)c3nccnc32)cc1OC	.	.	.	-20%	i
O=C(c1cc(-c2ccccc2)on1)N1CCOc2ccc(CN3CCN(c4ccccn4)CC3)cc2C1	.	.	-1%	-18%	i
Fc1ccc(Nc2nc(SCc3cccc(Cl)c3)nc3ccccc23)cc1	.	-95*	-26%	-21%	-17%
C(=NCc1ccccc1)N1c2ccccc2-n2cccc2C1CCc1ccccc1 (stereo unspecified)	.	53	.	.	.
CCc1ccc(OCC(=O)Nc2ccc(Cl)c(-c3nc4ncccc4o3)c2)cc1	.	-3	?	-2%	-1%
COc1ccccc1OCC(=O)NCCCN1CCOCC1	-1%	15	1%	-1%	-4%
CN(C)CC(=O)N[C@@H]1C=C[C@@H](CC(=O)NCCN2CCCCC2)O[C@@H]1CO	.	-15	0%	-10%	-7%
C(=N\Nc1ccccn1)/c1c[nH]c2ccccc12	-24%	-68*	12%	?	?
COc1cc2ccccc2cc1C(=O)N1CCN(c2nc3ccc(F)cc3s2)CC1	.	-64*	?	-24%	-18%

Assay outcomes: PubChem, National Center for Advancing Translational Sciences (NCATS)
